Data: PubChem BioAssay AID1159580 (chemical genetic matrix, 2015)
Out of some 5,500 compounds screened, about 2,000 (36%) were called active. Not shown: some 18% with an inconclusive outcome. No stated cut-off is given here; in the data, active means normalized growth mostly below about 0.91 (no sharp cut-off); inconclusive means no clear call, values can overlap the other calls; inactive means mostly above about 0.92. This is one part of the list.

Assay: chemical genetic growth profiling, strain panel (AID 1159580);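 further: tested at 20 µM; growth read once vehicle control cultures reached saturation at 30 °C; 1 = growth at the plate median or of vehicle wells; lower values mean less growth of the strain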
Details: S. cerevisiae deletion strains, growth OD

Measured: normalized growth

CC1(C)C(=O)C=C[C@@]2(C)C1=C(O)C(=O)[C@]1(C)C2CC[C@@]2(C)[C@H](c3ccoc3)C[C@H]3O[C@]321 (stereo partly specified)
active: locus YJR043C, strain POL32, hits give low values 0.781 | locus YJR066W, strain TOR1, hits give low values 0.757 | locus YKL085W, strain MDH1 (second series), hits give low values 0.885 | locus YKL085W, strain MDH1, hits give low values 0.885 | locus YKL160W, strain elf1, hits give low values 0.872 | locus YKL190W, strain CNB1, hits give low values 0.751 | locus YKR001C, strain vps1, hits give low values 0.777 | locus YLR027C, strain aat2, hits give low values 0.791 | locus YLR039C, strain RIC1, hits give low values 0.404 | locus YLR058C, strain SHM2, hits give low values 0.782 | locus YLR113W, strain HOG1, hits give low values 0.776 | locus YLR221C, strain rsa3, hits give low values 0.759 | locus YLR258W, strain gsy2, hits give low values 0.88 | locus YLR262C, strain YPT6 (second series), hits give low values 0.624 | locus YLR262C, strain YPT6, hits give low values 0.382 | locus YLR268W, strain sec22, hits give low values 0.788 | locus YLR320W, strain mms22, hits give low values 0.639 | locus YLR342W, strain FKS1 (second series), hits give low values 0.578 | locus YLR342W, strain FKS1, hits give low values 0.881 | locus YLR371W, strain rom2, hits give low values 0.706 | locus YLR418C, strain cdc73, hits give low values 0.318 | locus YML016C, strain PPZ1, hits give low values 0.887 | locus YML032C, strain rad52, hits give low values 0.811 | locus YML120C, strain ndi1, hits give low values 0.884 | locus YML124C, strain tub3, hits give low values 0.922 | locus YMR058W, strain fet3, hits give low values 0.875 | locus YMR125W, strain sto1, hits give low values 0.876 | locus YMR205C, strain PFK2, hits give low values 0.674 | locus YMR223W, strain ubp8, hits give low values 0.865 | locus YMR307W, strain GAS1, hits give low values 0.502 | locus YNL071W, strain lat1, hits give low values 0.44 | locus YNL233W, strain BNI4, hits give low values 0.706 | locus YNL307C, strain MCK1, hits give low values 0.505 | locus YNR052C, strain pop2, hits give low values 0.863 | locus YOL147C, strain pex11, hits give low values 0.804 | locus YOR001W, strain rrp6, hits give low values 0.841 | locus YOR061W, strain CKA2, hits give low values 0.847 | locus YOR069W, strain VPS5, hits give low values 0.889 | locus YOR070C, strain gyp1, hits give low values 0.809 | locus YOR083W, strain WHI5, hits give low values 0.875 | locus YOR106W, strain vam3, hits give low values 0.801 | locus YOR136W, strain idh2, hits give low values 0.891 | locus YOR144C, strain elg1, hits give low values 0.855 | locus YOR184W, strain ser1, hits give low values 0.487 | locus YOR231W, strain MKK1, hits give low values 0.706 | locus YOR265W, strain rbl2, hits give low values 0.918 | locus YOR290C, strain snf2, hits give low values 0.84 | locus YPL051W, strain arl3, hits give low values 0.831 | locus YPL240C, strain hsp82, hits give low values 0.861 | locus YPL256C, strain CLN2, hits give low values 0.747 | locus YPR119W, strain clb2, hits give low values 0.915 | locus YPR163C, strain tif3, hits give low values 0.665 | locus YPR167C, strain met16, hits give low values 0.85 | strain wtn01, hits give low values 0.765
inactive: locus YJL187C, strain SWE1, hits give low values 0.928 | locus YKL009W, strain mrt4, hits give low values 0.885 | locus YKL068W, hits give low values 0.942 | locus YKR026C, strain gcn3, hits give low values 0.965 | locus YKR091W, strain srl3, hits give low values 0.969 | locus YLL001W, strain dnm1, hits give low values 0.931 | locus YLL026W, hits give low values 0.944 | locus YLL041C, strain sdh2, hits give low values 0.991 | locus YLR102C, strain apc9, hits give low values 0.967 | locus YLR357W, strain rsc2, hits give low values 1.03 | locus YLR370C, strain arc18, hits give low values 0.959 | locus YLR384C, strain iki3, hits give low values 0.973 | locus YMR078C, strain ctf18, hits give low values 0.936 | locus YMR129W, hits give low values 0.969 | locus YMR231W, strain pep5, hits give low values 0.931 | locus YNL067W, strain RPL9B, hits give low values 0.876 | locus YNL183C, strain NPR1, hits give low values 0.848 | locus YNL209W, strain ssb2, hits give low values 0.943 | locus YNL248C, strain rpa49, hits give low values 0.938 | locus YNL250W, strain rad50, hits give low values 0.97 | locus YNL271C, strain bni1, hits give low values 0.96 | locus YNL298W, strain CLA4, hits give low values 0.922 | locus YNL322C, strain KRE1 (second series), hits give low values 0.981 | locus YNR049C, strain mso1, hits give low values 0.962 | locus YOL006C, strain TOP1, hits give low values 0.666 | locus YOL012C, strain htz1 0.626 | locus YOR080W, strain dia2, hits give low values 0.964 | locus YOR270C, strain vph1, hits give low values 0.897 | locus YOR316C, strain cot1, hits give low values 0.984 | locus YPL078C, strain atp4, hits give low values 0.939 | locus YPL106C, strain sse1, hits give low values 0.91 | locus YPR141C, strain kar3, hits give low values 0.96
